Consider 58 compounds from PubChem BioAssay AID1851 (National Center for Advancing Translational Sciences (NCATS), 2009).

The term AC50 denotes the concentration giving half of the maximal activity seen.

Among all 16,000 compounds or so, about 5,700 (36%) were called active. Another 24% or so got no clear call; they are omitted. Calls follow the shape of the dose curve; as a rule, active = well fitted curve in the direction sought with a large enough effect; inconclusive = small, poorly fitted or top-dose-only effect, or effect the other way; inactive = no such curve, though single readings can be large or run the other way. Some of the results follow.
% is scaled to controls: 0 for no effect and ±100 for the full control effect.

In this experiment the target is Cytochrome P450 1A2 (Homo sapiens) (UniProt P05177). The experiment is described as follows: Cytochrome panel assay with activity outcomes. The note with it: recombinant CYP, pro-luciferin dealkylation, luminescence, p450-cyp1a2; series mostly up to 57.1 µM.
Sequence of Cytochrome P450 1A2 (Homo sapiens) (P05177 whole entry, looked up): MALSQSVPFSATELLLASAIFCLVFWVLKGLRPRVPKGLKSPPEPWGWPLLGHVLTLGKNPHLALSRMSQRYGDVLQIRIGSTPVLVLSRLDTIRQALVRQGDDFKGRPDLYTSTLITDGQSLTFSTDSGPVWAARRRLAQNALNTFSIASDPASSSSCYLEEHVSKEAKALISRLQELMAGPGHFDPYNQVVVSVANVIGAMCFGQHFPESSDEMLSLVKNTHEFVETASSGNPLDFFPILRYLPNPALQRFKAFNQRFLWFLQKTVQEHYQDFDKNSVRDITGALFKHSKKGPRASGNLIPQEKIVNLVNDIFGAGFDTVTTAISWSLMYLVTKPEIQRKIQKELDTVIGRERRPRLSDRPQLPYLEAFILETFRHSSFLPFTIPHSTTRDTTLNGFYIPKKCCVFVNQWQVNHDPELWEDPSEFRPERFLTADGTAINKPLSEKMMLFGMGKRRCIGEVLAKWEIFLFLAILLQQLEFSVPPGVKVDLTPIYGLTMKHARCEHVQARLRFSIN
Take `CN(C)Cc1ccccc1-c1nc(NCc2cccs2)c2ccccc2n1`: the half-maximal activity concentration (AC50) was 1000 nM (active). With `CO[C@H]1COC(=O)C/C=C\[C@@H](C)COC(=O)[C@@H](C)NC(=O)C/C=C\[C@@H]1C`, the activity, negative = inhibition is -10.1% [at 11.4 µM] (inactive). As for `COc1ccccc1OCCn1cc(C(=O)c2ccco2)c2ccccc21`, the AC50 is 2510 nM (active).

In the case of `O=C(O)c1cc2ccccc2c(S(=O)(=O)O)c1O`, the activity, negative = inhibition was 6.64% [at 11.4 µM] (inactive).

On to `c1ccc2cc(-c3csnn3)ccc2c1`, for which the half-maximal activity concentration (AC50) is 112 nM (active). For `Cc1cc(C)c(O)c(Cc2cccc(Cc3cc(C)cc(C)c3O)c2O)c1`, the activity, negative = inhibition is -14.7% [at 2.29 µM] (inactive). On the same count and under the same terms, under `Cc1ccc(C)n1C(Cc1ccccc1)C(=O)O` (stereo not drawn) stands 6.11% [at 11.4 µM] (inactive). For `CN(C)C(=O)c1ccc(-c2ccc3ncnc(Nc4ccc(F)cc4)c3c2)cc1`, the half-maximal activity concentration (AC50) was 20000 nM (active).

`COc1ccc(F)cc1S(=O)(=O)NC(Cc1ccccc1)C(N)=O` (stereo not drawn): the AC50 entry is “inactive”.

Take `CC1Cc2ccccc2N1C(=O)c1cc2c(=O)n3ccccc3nc2n1C` (stereo not drawn): the concentration at half-maximal activity (AC50) is 3160 nM (active). On to `O=C(COc1ccc([N+](=O)[O-])cc1)Nc1ccc(C(=O)NCc2cccnc2)cc1`, for which the AC50 entry was “inactive”. Still for that read-out and setting: under `CCN(CC)N=Nc1[nH]nc2nc(C)cc(C)c12` stands 2510 nM (active); under `COc1cccc(-c2cncnc2N(C)Cc2ccco2)c1`, 10000 nM (active); under `CNNCc1ccc(C(=O)NC(C)C)cc1`, 1580 nM (active).

Take `COc1ccc([C@@H](Nc2ncccn2)c2cc3c(cc2O)OCO3)cc1`: the activity, negative = inhibition is -14.3% [at 2.29 µM] (inactive). In the case of `Cc1cnc(CNc2nc(-c3ccccc3Cl)nc3ccccc23)cn1`, the half-maximal activity concentration (AC50) was 6310 nM (active). Same read-out and setting: to `N#Cc1cccc(NC(=O)N2CC[C@@]3(CCCN(C(=O)c4ccncc4)C3)C2)c1` belongs “inactive”; to `COc1cccc(-c2[nH]nc3c2C(c2ccsc2)C(C#N)=C(N)O3)c1` (stereo not drawn), 1120 nM (active). On the same count and under the same terms, to `Cc1ccc(Cl)cc1N1CCN(S(=O)(=O)c2ccc3c(c2)OCCO3)CC1` belongs “inactive”. Still for that read-out and setting: to `N#Cc1cccc(-c2nc(Nc3ccncc3)c3ccccc3n2)c1` belongs 631 nM (active).

Take `Clc1ccc(Cn2c(CN3CCCC3)nc3ccccc32)cc1`: the AC50 was 10000 nM (active). The same measure, in the same setting: to `CCOCCCNC(=O)CCS(=O)(=O)Cc1ccc(C)cc1` belongs “inactive”. On to `COc1ccc(Nc2nc(N3CCCCC3)c3ccccc3n2)cc1`, for which the half-maximal activity concentration (AC50) was 1780 nM (active). The same measure, in the same setting: under `COc1ccc(-n2c(CNc3ccc(C)cc3)nnc2SCC(=O)Nc2nc(-c3ccccc3)cs2)cc1` stands “inactive”; under `Cn1sc(NC(=O)c2ccccc2Cl)nc1=O`, “inactive”; under `CC[C@@H]1OC(=O)[C@H](C)[C@H](O[C@@H]2C[C@](C)(OC)[C@H](O)[C@H](C)O2)[C@H](C)[C@H](O[C@@H]2O[C@@H](C)C[C@@H](N(C)C)[C@@H]2O)[C@](C)(O)C[C@H](C)C(=NOCOCCOC)[C@H](C)[C@H](O)[C@]1(C)O`, “inactive”.

Consider `Cn1c(=O)c2[nH]cnc2n(C)c1=O`, for which the activity, negative = inhibition was -18.4% [at 25.6 µM] (inactive).

On to `CCC(=O)Nc1ccc(C(=O)CSc2nnc(-c3ccc(O)cc3)n2CC2CCCO2)cc1OC` (stereo not drawn), for which the AC50 result was “inactive”. The same measure, in the same setting: to `Cc1nc(N/N=C/c2ccccc2)nc(N(C)c2ccccc2)c1[N+](=O)[O-]` belongs 1580 nM (active). Take `CCC(=O)Nc1cccc(C(=O)/C=C/c2ccccc2)c1`: the half-maximal activity concentration (AC50) was 1000 nM (active). Same read-out and setting: to `COc1ccccc1NC(=O)C(C/C=C(\C)Cl)C(C)=O` (stereo not drawn) belongs 12600 nM (active).

With `CC(=O)N(C[C@@H](O)CO)c1c(I)c(C(=O)NC[C@@H](O)CO)c(I)c(C(=O)NC[C@@H](O)CO)c1I`, the activity, negative = inhibition was -4.01% [at 25.6 µM] (inactive).

Consider `O=C(c1cnccn1)N1CCC2(CCCN(c3ncccn3)C2)CC1`, for which the AC50 entry was “inactive”. Same read-out and setting: under `Fc1nc(N2CCCC2)c(F)c(Oc2ccccc2Oc2c(F)c(F)nc(N3CCCC3)c2F)c1F` stands “inactive”; under `COC(=O)[C@@H]1C[C@H]1[C@@H](NC(=O)Oc1ccc(F)cc1)c1ccccc1`, 3160 nM (active); under `CCOc1ccc(-c2nnc(-c3ccncc3)o2)cc1`, 2510 nM (active). The same measure, in the same setting: to `[O-][n+]1c(CN2CCCCC2)nc2cccc3c2c1-c1ccccc1-3` belongs 1580 nM (active); to `CN(C)C(=O)c1ccc(-c2cncnc2NCCN2CCOCC2)cc1`, “inactive”; to `O=C(Nc1ccccc1)N1CCCC(c2nc(-c3ccc(F)cc3)no2)C1` (stereo not drawn), 25100 nM (active). With `Cn1c(SCC(=O)c2ccc3c(c2)Cc2ccccc2-3)nnc1-c1ccccc1`, the half-maximal activity concentration (AC50) was 6310 nM (active).

As to `CC1(C)S[C@@H]2[C@H](NC(=O)[C@@H](N)c3ccccc3)C(=O)N2[C@H]1C(=O)O[C@H]1OC(=O)c2ccccc21`, the AC50 result was “inactive”. Still for that read-out and setting: to `COc1ccc(-n2c(=O)c(-c3cn(C)c4ccccc34)nc3cncnc32)cc1` belongs 316 nM (active). With `O=S(=O)(O)c1ccc2cc(N=Nc3cc(S(=O)(=O)O)c4cccnc4c3O)ccc2c1`, the activity, negative = inhibition is -18.8% [at 2.29 µM] (inactive).

As for `C[N+]1(C)CCc2cc3c(cc2[C@@H]1[C@@H]1C(=O)Oc2c1ccc1c2OCO1)OCO3`, the AC50 was 1260 nM (active). Regarding `C[N+](C)(N)CCC[N+](C)(C)N`, the activity, negative = inhibition is -12% [at 11.4 µM] (inactive). For the compound `CC(C)(C)OC(=O)COc1cc(OCC(=O)OC(C)(C)C)c2c(=O)cc(-c3ccccc3)oc2c1`, the AC50 entry is “inactive”. Turning to `CC(C)(C)COS(=O)OCC(C)(C)C`, the activity, negative = inhibition was -15.5% [at 11.4 µM] (inactive).

Take `CC(=O)OC[C@@H]1O[C@H](CCO/N=C(\C)CCC(=O)OC[C@@H]2O[C@H](C#Cc3ccccc3)C=C[C@@H]2Oc2ccc(C)cc2)C=C[C@@H]1OC(C)=O`: the activity, negative = inhibition was -1.59% [at 11.4 µM] (inactive). Regarding `CC(=O)Nc1ccc2c(c1)C(=Nc1ccc(C(=O)O)cc1)c1ccccc1-2`, the half-maximal activity concentration (AC50) is 316 nM (active).

In the case of `COCCn1c(=O)cnc2cnc(Nc3cccc(OC)c3)nc21`, the AC50 was 794 nM (active). Still for that read-out and setting: to `CCOC(=O)C(C)Sc1nnc(CNC(=O)c2ccc(OC)cc2)n1C1CCCCC1` (stereo not drawn) belongs “inactive”. The same measure, in the same setting: to `CO[C@H]1C[C@@H](O[C@@H]2[C@H](C)[C@H](O[C@@H]3O[C@@H](C)C[C@@H](N(C)C)[C@@H]3O)[C@H](C)C[C@]3(CO3)C(=O)[C@H](C)[C@H](O)[C@H](C)[C@H](C)OC(=O)[C@@H]2C)O[C@@H](C)[C@H]1O` belongs “inactive”; to `CCc1c2c(nc3cccc(C(C)C)c13)-c1cccc(=O)n1C2`, 501 nM (active).

As for `c1ccc(NN(Cc2cnccn2)c2ccccc2)cc1`, the AC50 was 2000 nM (active). Same read-out and setting: under `N[C@H](C(=O)N[C@@H]1C(=O)N2C(C(=O)O)=C(Cl)CS[C@@H]12)c1ccccc1` stands “inactive”; under `Cc1cc(C)nc(NC(=O)CCCC(=O)O)c1`, “inactive”. On the same count and under the same terms, to `O=C(Nc1ccc(C(=O)Nc2ccc(C(=O)Nc3ccc(S(=O)(=O)O)c4cc(S(=O)(=O)O)cc(S(=O)(=O)O)c34)cc2)cc1)Nc1ccc(C(=O)Nc2ccc(C(=O)Nc3ccc(S(=O)(=O)O)c4cc(S(=O)(=O)O)cc(S(=O)(=O)O)c34)cc2)cc1` belongs 31600 nM (active). As for `COC(=O)[C@@H]1CC[C@H](C)[C@@H](c2ccc(C)cc2)N1C(=O)c1ccc(/C=N\O[C@@H]2O[C@H](COC(C)=O)[C@H](OC(C)=O)[C@H](OC(C)=O)[C@H]2OC(C)=O)cc1`, the activity, negative = inhibition is -1.33% [at 11.4 µM] (inactive).
